# Assay results published in PubChem BioAssay (NCI).
# This is part of a sample that, as a whole, favours compounds with a hit. Of some 83,000 tested, about 20% had one in any assay.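 Testing used 96-well plates and a 48-hour single-concentration exposure. Example: -40 means 40% of the starting cells died.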 Activity calls are given as the source filed them. Rule for the calls: active = growth percent below 10; inactive = the rest.
# System: SN12C renal
# Assay: NCI-60 one-dose screen, 48 h (100 = growth as untreated, 0 = no growth, -100 = all killed)
# Details: 10 µM unless noted
row,SMILES,growth
1,COC(=O)Cc1cc(COC(C)=O)ccc1C,114% (inactive)
2,Cc1ccc(/C=N/NC(N)=S)s1,99% (inactive)
3,Cc1cc(=O)n(Nc2ccccc2)c(O)c1C#N,99.4% (inactive)
4,CN(C)c1ccc(O)c2c1CC1CC3C(N(C)C)C(=O)C(C(N)=O)=C(O)C3(O)C(=O)C1=C2O (stereo unspecified),35.6% (inactive)
5,CC(=O)c1ccc(C)cc1,103% (inactive)
6,CCOC(=O)Nc1nccs1,97.8% (inactive)
7,CCNC(=O)Oc1ccc[nH]c1=O,104% (inactive)
8,Cc1nc(C)c(C(=O)O)cc1C(=O)O,125% (inactive)
9,CC(=O)OCC1OC(n2cnc3c(=S)nc(N)[nH]c32)C(OC(C)=O)C1OC(C)=O (stereo unspecified),97.4% (inactive)
10,Nc1cccc2cccc(O)c12,91% (inactive)
11,CC(CCC#N)(CCC#N)C(=O)c1ccccc1,102% (inactive)
12,O=[N+]([O-])c1c(Cl)ncnc1Cl,111% (inactive)
13,NS(=O)(=O)c1cc(=O)[nH]c(=O)[nH]1,108% (inactive)
14,COc1ccc2c(Cl)cc(NC(=O)Nc3c(C)cccc3C)nc2c1,82.6% (inactive)
15,Cc1nc(O)cc(=O)[nH]1,109% (inactive)
16,O=C(OC1CCCC1)c1ccccc1Cl,108% (inactive)
17,CC(C)c1ccc(C(=O)OCCCl)cc1,99.3% (inactive)
18,CCCCNC(=O)c1ccc(OCC)cc1,103% (inactive)
19,N#Cc1ccc(OC(=O)Nc2cc(Cl)cc(Cl)c2)cc1,-14% [100 µM] (active)
20,CCOC(=O)C(C#N)=C1CCN(C)CC1,97% (inactive)
21,CCOc1ccc(C(=O)NCC(C)C)cc1,99.9% (inactive)
22,Cc1ccc(NC(=O)c2ccccc2Cl)cc1,101% (inactive)
23,Nc1ccccc1SC1CC(=O)N(c2ccc(Cl)c(Cl)c2)C1=O (stereo unspecified),115% (inactive)
24,OCC1CCC(O)C(CO)N1 (stereo unspecified),103% (inactive)
25,CCCCCCCCNC(=O)C(C)C,95.8% (inactive)
26,N#C/C(=C\c1ccc2c(c1)OCO2)c1ccccc1,89.3% (inactive)

# System: UO-31 renal
# Assay: as above
# Details: 10 µM unless noted
row,SMILES,growth
1,COC(=O)Cc1cc(COC(C)=O)ccc1C,81.3% (inactive)
2,CN(C)c1ccc(O)c2c1CC1CC3C(N(C)C)C(=O)C(C(N)=O)=C(O)C3(O)C(=O)C1=C2O (stereo unspecified),23.6% (inactive)
3,C/C(=N\N=C(/C)c1cccc([N+](=O)[O-])c1)c1cccc([N+](=O)[O-])c1,92.8% (inactive)
4,CC(=O)c1ccc(C)cc1,75.7% (inactive)
5,O=C1Nc2ccccc2/C1=C\c1ccccc1O,51.3% (inactive)
6,CC(=O)OCC1OC(n2cnc3c(=S)nc(N)[nH]c32)C(OC(C)=O)C1OC(C)=O (stereo unspecified),72.6% (inactive)
7,CC(CO)(CO)C(=O)O,98.6% (inactive)
8,CCOC(=O)CNC,107% (inactive)
9,CC(c1ccccc1)N(C)C (stereo unspecified),71.4% (inactive)
10,COC1CC(OC(=O)c2ccc([N+](=O)[O-])cc2)C(COC(=O)c2ccc([N+](=O)[O-])cc2)O1 (stereo unspecified),95.6% (inactive)
11,Nc1cccc2cccc(O)c12,52.8% (inactive)
12,CC(CCC#N)(CCC#N)C(=O)c1ccccc1,77.1% (inactive)
13,NS(=O)(=O)c1cc(=O)[nH]c(=O)[nH]1,100% (inactive)
14,CC(=O)c1cccc(O)c1,90.5% (inactive)
15,Cc1nc(O)cc(=O)[nH]1,72.8% (inactive)
16,O=C(OC1CCCC1)c1ccccc1Cl,93.2% (inactive)
17,CC(C)c1ccc(C(=O)OCCCl)cc1,92.6% (inactive)
18,CCCCNC(=O)c1ccc(OCC)cc1,101% (inactive)
19,CCOC(=O)C(C#N)=C1CCN(C)CC1,87.5% (inactive)
20,CCOc1ccc(C(=O)NCC(C)C)cc1,93.5% (inactive)
21,O=S(=O)(c1ccc(NC(=S)NCc2cccnc2)cc1)N1CCCCC1,70.7% (inactive)
22,Cc1ccc(NC(=O)c2ccccc2Cl)cc1,97% (inactive)
23,Nc1ccccc1SC1CC(=O)N(c2ccc(Cl)c(Cl)c2)C1=O (stereo unspecified),72.6% (inactive)
24,OCC1CCC(O)C(CO)N1 (stereo unspecified),90.8% (inactive)
25,CCCCCCCCNC(=O)C(C)C,99.1% (inactive)
26,N#C/C(=C\c1ccc2c(c1)OCO2)c1ccccc1,76.7% (inactive)

# System: TK-10 renal
# Assay: as above
# Details: 10 µM unless noted
row,SMILES,growth
1,COC(=O)Cc1cc(COC(C)=O)ccc1C,88.5% (inactive)
2,Cc1ccc(/C=N/NC(N)=S)s1,105% (inactive)
3,Cc1cc(=O)n(Nc2ccccc2)c(O)c1C#N,104% (inactive)
4,C/C(=N\N=C(/C)c1cccc([N+](=O)[O-])c1)c1cccc([N+](=O)[O-])c1,90.8% (inactive)
5,CC(=O)c1ccc(C)cc1,105% (inactive)
6,O=C1Nc2ccccc2/C1=C\c1ccccc1O,124% (inactive)
7,CCOC(=O)Nc1nccs1,104% (inactive)
8,CCNC(=O)Oc1ccc[nH]c1=O,110% (inactive)
9,Cc1nc(C)c(C(=O)O)cc1C(=O)O,112% (inactive)
10,CC(=O)OCC1OC(n2cnc3c(=S)nc(N)[nH]c32)C(OC(C)=O)C1OC(C)=O (stereo unspecified),82.4% (inactive)
11,CC(CO)(CO)C(=O)O,103% (inactive)
12,CCOC(=O)CNC,126% (inactive)
13,CC(c1ccccc1)N(C)C (stereo unspecified),135% (inactive)
14,COC1CC(OC(=O)c2ccc([N+](=O)[O-])cc2)C(COC(=O)c2ccc([N+](=O)[O-])cc2)O1 (stereo unspecified),124% (inactive)
15,Nc1cccc2cccc(O)c12,83.7% (inactive)
16,CC(CCC#N)(CCC#N)C(=O)c1ccccc1,106% (inactive)
17,O=[N+]([O-])c1c(Cl)ncnc1Cl,107% (inactive)

row,SMILES,growth
1,NS(=O)(=O)c1cc(=O)[nH]c(=O)[nH]1,113% (inactive)
2,COc1ccc2c(Cl)cc(NC(=O)Nc3c(C)cccc3C)nc2c1,35% (inactive)
3,CC(=O)c1cccc(O)c1,90% (inactive)
4,Cc1nc(O)cc(=O)[nH]1,107% (inactive)
5,Cc1ccc(C)c2c1CCC2=O,105% (inactive)
6,O=C(OC1CCCC1)c1ccccc1Cl,100% (inactive)
7,CC(C)c1ccc(C(=O)OCCCl)cc1,94.6% (inactive)
8,CCCCNC(=O)c1ccc(OCC)cc1,105% (inactive)
9,N#Cc1ccc(OC(=O)Nc2cc(Cl)cc(Cl)c2)cc1,-4.01% [100 µM] (active)
10,CCOC(=O)C(C#N)=C1CCN(C)CC1,108% (inactive)
11,COC(CCCl)c1ccc(Cl)cc1 (stereo unspecified),86.3% (inactive)
12,CCOc1ccc(C(=O)NCC(C)C)cc1,97.8% (inactive)
13,O=S(=O)(c1ccc(NC(=S)NCc2cccnc2)cc1)N1CCCCC1,112% (inactive)
14,Cc1ccc(NC(=O)c2ccccc2Cl)cc1,115% (inactive)
15,Nc1ccccc1SC1CC(=O)N(c2ccc(Cl)c(Cl)c2)C1=O (stereo unspecified),137% (inactive)
16,OCC1CCC(O)C(CO)N1 (stereo unspecified),121% (inactive)
17,CCCCCCCCNC(=O)C(C)C,98.5% (inactive)
